Inconclusive results are not listed. The source made the active and inactive calls.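 The calls were made as follows, unless noted: active = normalized viability below 100% at a tested concentration; inactive = the rest.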
Experiments:
[1] = growth inhibition of DIPG glioma cells, dose response, cell-based, SU-DIPG-XVII, MIPE5.0, CellTiter-Glo, qHTS (AID 1347060; cut-off not given, nearly all actives have AC50 up to about 26 µM;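 as to AC50: cells exposed to compound for 48 hours before viability readout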); conditions: SU-DIPG-XVII viability, CellTiter-Glo ATP luminescence
[2] = growth inhibition of DIPG glioma cells, dose response, cell-based, SU-DIPG-IV, MIPE4.0, CellTiter-Glo, qHTS (AID 1347063; cut-off not given, nearly all actives have AC50 up to about 30 µM;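 also: compound exposure lasted 48 hours before the viability readout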); conditions: SU-DIPG-IV viability, CellTiter-Glo ATP luminescence
[3] = growth inhibition of DIPG glioma cells, dose response, cell-based, SU-DIPG-XIII, MIPE5.0, CellTiter-Glo, qHTS (AID 1347064; cut-off not given, nearly all actives have AC50 up to about 23 µM;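 also: cells exposed to compound for 48 hours before the viability read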); conditions: SU-DIPG-XIII viability, CellTiter-Glo ATP luminescence
[4] = viability loss in pontine glioma line – cell-based, SU-DIPG-XXV, MIPE5.0, CellTiter-Glo, qHTS, dose response (AID 1347065; cut-off not given, nearly all actives have AC50 up to about 26 µM;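 also: cells exposed to compound for 48 hours before ATP readout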); conditions: CellTiter-Glo ATP luminescence
[5] = JHH-DIPG-1 glioma cell viability, MIPE5.0 library, CellTiter-Glo luminescence, qHTS (AID 1347067; cut-off not given, nearly all actives have AC50 up to about 26 µM;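 also: cells exposed to compound for 48 hours before readout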); conditions: JHH-DIPG-1 glioma viability, CellTiter-Glo ATP luminescence
[6] = SU-DIPG-XXV glioma cell viability, MIPE5.0 library, qHTS (AID 1347068; cut-off not given, nearly all actives have IC50 up to about 30 µM;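 as to IC50: cells exposed to compound for 48 hours before viability readout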)
[7] = sensitizers of A549 cells to miR-34 induction, primary screen, imaging, A549 dox-inducible miR-34, nuclei and caspase counts (AID 1347080;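 active = compounds whose cell count with miR-34 switched on is under 0.7 times the count with it off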); conditions: A549 miR-34 inducible, Hoechst nuclei count, 48 h
[8] = modifiers of HSF1 nuclear foci, imaging, Selleck Cancer Library (AID 1347162; in the data active = plate-normalised HSF1 focus index below about 0.46); conditions: human cells, at 10 µM; SSMD: measured here: HSF1 foci SSMD mean; cell count: measured here: cell number; plate-normalised HSF1 focus index: stronger effect = lower value
[9] = survival rescue of mitochondrial mutant cells in low glucose, primary screen, MELAS cybrids, Rieske KO mouse fibroblasts, CellTiter-Glo (AID 1508586;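 active = mean z-score across replicates of 1.96 or higher in either the MELAS or the Rieske mutant cell line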;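 also: z relative to plate mean and SD of compound and empty wells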)
[10] = ovarian cancer cell viability with rucaparib, profiling panel, oncology-focused library, rucaparib conditional (AID 1508598); conditions: patient-derived ovarian cancer cells, CellTiter-Glo viability, 144 h, stronger effect = lower value
[11] = growth inhibition of DIPG glioma cells, dose response, cell-based, JHH-DIPG-1, MIPE4.0, CellTiter-Glo, qHTS (AID 1347062; cut-off not given, nearly all actives have AC50 up to about 27 µM); conditions: JHH-DIPG-1 viability, CellTiter-Glo ATP luminescence
[12] = stronger effect = lower value, cell number ratio, induced over uninduced
[13] = measured here: relative caspase fold change +Dox/-Dox
[14] = measured here: total cells with miR-34 induction, stronger effect = lower value
[15] = measured here: total cells without miR-34 induction
[16] = MELAS cybrid survival, CellTiter-Glo 48 h, stronger effect = higher value
[17] = Rieske KO mouse fibroblast survival, CellTiter-Glo 72 h
[18] = at 0.000305 µM, OCI-C5x cells, with rucaparib 10 µM, 100% = cells with rucaparib alone
[19] = at 0.000305 µM, OCI-C5x cells, without rucaparib
[20] = at 0.000305 µM, OCI-P5x cells, with rucaparib 20 µM, 100% = cells with rucaparib alone
[21] = at 0.000305 µM, OCI-P5x cells, without rucaparib
[22] = at 0.00122 µM, OCI-C5x cells, with rucaparib 10 µM, 100% = cells with rucaparib alone
[23] = at 0.00122 µM, OCI-C5x cells, without rucaparib
[24] = at 0.00122 µM, OCI-P5x cells, with rucaparib 20 µM, 100% = cells with rucaparib alone
[25] = at 0.00122 µM, OCI-P5x cells, without rucaparib
[26] = at 0.00488 µM, OCI-C5x cells, with rucaparib 10 µM, 100% = cells with rucaparib alone
[27] = at 0.00488 µM, OCI-C5x cells, without rucaparib
[28] = at 0.00488 µM, OCI-P5x cells, with rucaparib 20 µM, 100% = cells with rucaparib alone
[29] = at 0.00488 µM, OCI-P5x cells, without rucaparib
[30] = at 0.0195 µM, OCI-C5x cells, with rucaparib 10 µM, 100% = cells with rucaparib alone
[31] = at 0.0195 µM, OCI-C5x cells, without rucaparib
[32] = at 0.0195 µM, OCI-P5x cells, with rucaparib 20 µM, 100% = cells with rucaparib alone
[33] = at 0.0195 µM, OCI-P5x cells, without rucaparib
[34] = at 0.0781 µM, OCI-C5x cells, with rucaparib 10 µM, 100% = cells with rucaparib alone
[35] = at 0.0781 µM, OCI-C5x cells, without rucaparib
[36] = at 0.0781 µM, OCI-P5x cells, with rucaparib 20 µM, 100% = cells with rucaparib alone
[37] = at 0.0781 µM, OCI-P5x cells, without rucaparib
[38] = at 0.313 µM, OCI-C5x cells, with rucaparib 10 µM, 100% = cells with rucaparib alone
[39] = at 0.313 µM, OCI-C5x cells, without rucaparib
[40] = at 0.313 µM, OCI-P5x cells, with rucaparib 20 µM, 100% = cells with rucaparib alone
[41] = at 0.313 µM, OCI-P5x cells, without rucaparib
[42] = at 1.25 µM, OCI-C5x cells, with rucaparib 10 µM, 100% = cells with rucaparib alone
[43] = at 1.25 µM, OCI-C5x cells, without rucaparib
[44] = at 1.25 µM, OCI-P5x cells, with rucaparib 20 µM, 100% = cells with rucaparib alone
[45] = at 1.25 µM, OCI-P5x cells, without rucaparib
[46] = at 5 µM, OCI-C5x cells, with rucaparib 10 µM, 100% = cells with rucaparib alone
[47] = at 5 µM, OCI-C5x cells, without rucaparib
[48] = at 5 µM, OCI-P5x cells, with rucaparib 20 µM, 100% = cells with rucaparib alone
[49] = at 5 µM, OCI-P5x cells, without rucaparib

N#CCNC(=O)c1ccc(-c2ccnc(Nc3ccc(N4CCOCC4)cc3)n2)cc1
7330: cell count [8]
1230: cell count [7, 15]
active: AC50 [1] 16.6 µM | AC50 [2] 20.9 µM | AC50 [3] 13.2 µM | AC50 [4] 16.6 µM | AC50 [5] 13.2 µM | IC50 [6] 18.6 µM | z-score [9, 16] 5.22 | viability [10, 29] 96.8% | viability [10, 33] 93.3% | viability [10, 36] 96.9% | viability [10, 37] 92.3% | viability [10, 40] 90.7% | viability [10, 41] 66.2% | viability [10, 44] 84.2% | viability [10, 45] 84.9% | viability [10, 46] 78.5% | viability [10, 48] 46.8% | viability [10, 49] 49%
inactive: fold change [7, 12] 0.941 | plate-normalised HSF1 focus index [8] 0.876 | viability [10, 18] 109% | viability [10, 19] 113% | viability [10, 20] 105% | viability [10, 21] 104% | viability [10, 22] 103% | viability [10, 23] 108% | viability [10, 24] 105% | viability [10, 25] 103% | viability [10, 26] 110% | viability [10, 27] 117% | viability [10, 28] 106% | viability [10, 30] 109% | viability [10, 31] 104% | viability [10, 32] 103% | viability [10, 34] 122% | viability [10, 35] 116% | viability [10, 38] 108% | viability [10, 39] 105% | viability [10, 42] 120% | viability [10, 43] 101% | viability [10, 47] 109%
1150: cell count [7, 14]
-1.38: z-score [9, 17]
-3.51: SSMD [8]
0.89: fold change [7, 13]

CCOc1cc(/C=C2/C(=O)N(c3ccccc3)N=C2C)cc(Cl)c1OCC(=O)OC
inactive: outcome [1] | outcome [11] | outcome [4] | outcome [5] | outcome [6] | plate-normalised HSF1 focus index [8] 1.07
1.24: SSMD [8]
6670: cell count [8]

CC1(C)CNc2cc(NC(=O)c3cccnc3NCc3ccncc3)ccc21
7630: cell count [7, 15]
0.896: z-score [9, 17]
active: AC50 [1] 20.9 µM | AC50 [4] 16.6 µM | viability [10, 45] 98.9% | viability [10, 49] 94.6%
7450: cell count [8]
2.51: SSMD [8]
0.926: fold change [7, 13]
7470: cell count [7, 14]
inactive: outcome [11] | outcome [6] | fold change [7, 12] 0.978 | plate-normalised HSF1 focus index [8] 1.16 | z-score [9, 16] -0.604 | viability [10, 18] 121% | viability [10, 19] 126% | viability [10, 20] 128% | viability [10, 21] 103% | viability [10, 22] 114% | viability [10, 23] 128% | viability [10, 24] 134% | viability [10, 25] 102% | viability [10, 26] 112% | viability [10, 27] 122% | viability [10, 28] 135% | viability [10, 29] 104% | viability [10, 30] 121% | viability [10, 31] 128% | viability [10, 32] 140% | viability [10, 33] 105% | viability [10, 34] 119% | viability [10, 35] 141% | viability [10, 36] 138% | viability [10, 37] 108% | viability [10, 38] 122% | viability [10, 39] 126% | viability [10, 40] 142% | viability [10, 41] 107% | viability [10, 42] 135% | viability [10, 43] 146% | viability [10, 44] 145% | viability [10, 46] 137% | viability [10, 47] 148% | viability [10, 48] 131%

From PubChem BioAssay
